CDC25B-CDK2 inh – primary biochemical HTRF screen for blockers of M-phase inducer phosphatase 2 binding to CDK2/cyclin A | P30305+P24941 | HTRF CDC25B-CDK2/CyclinA binding, anti-His/anti-Flag; hits give high values | z-score (test concentration not listed) | actives 0.72% (n = 94,000) | AID 1259370, 2018; in the data active = z-score above about 3.2
HIV TAR-Tat – TAR RNA-Tat peptide displacers, HIV-1, primary screen, biochemical, FRET, FAM/TAMRA-labeled Tat; HIV-1 TAR RNA, Tat peptide displacement FRET; hits give high values; z-score (no concentration beside the values); actives 0.6% (n = 100,000); AID 1259389, 2018; active = z-score of 3 or more in at least 2 runs
Hits are given with their value; - = inactive; . = no result given. Hits are enriched below; roughly 0.86% of the tested compounds scored in any of these assays.

SMILES	CDC25B-CDK2 inh	HIV TAR-Tat
CN(CC(=O)N1CCN(C2CCCC2)CC1)S(=O)(=O)c1cccc2nsnc12	-	.
CC1(C)N=C(N)N=C(N)N1c1c(Cl)cccc1Cl	7.9	.
NC(=O)c1nc(Nc2ccccc2)sc1NC(=O)Cc1cccs1	.	-
CCOc1ccc2ncc(S(=O)(=O)c3ccc(C)cc3)c(N3CCCC3)c2c1	5.2	-
CN1C(=O)CSc2ccc(NC(=O)NCc3cccnc3)cc21	4.8	-
Cn1c(=O)c2c(-c3cccc(Br)c3)c(Nc3ccccc3)oc2n(C)c1=O	.	-
CC(C)CCNC(=O)c1ccc2c(=O)[nH]c3c(C(=O)NC(C)C)sc(=S)n3c2c1	.	-
O=C(CN1C(=O)CCSc2ccccc21)N1CCCC1	-	-
CC(CS(=O)(=O)c1ccc2c(c1)NC(=O)CS2)C(=O)NCc1ccco1 (configuration not stated)	.	5.27
CCOC(=O)c1c(NC(=O)CSc2nc3ccccc3o2)sc2c1CCCC2	-	-
O=C1CC(c2ccc(O)c(O)c2)c2c(nc(SCc3ccccc3)[nH]c2=O)N1 (configuration not stated)	-	17
Cc1csc2nc(COC(=O)CNC(=O)c3ccco3)cc(=O)n12	.	-
Cc1cc(C)c2c(=O)[nH]c(SCC(=O)c3ccc(O)c(O)c3)nc2n1	-	30.5
O=C(Nc1cccc2cccnc12)C(=O)Nc1cccc2cccnc12	-	.
CC(C)CNc1cc(N2CCN(C(=O)c3ccco3)CC2)c2noc3c2c1C(=O)c1ccccc1-3	-	-
Cc1nc(N2CCCC(C(=O)NC3CC3)C2)c2c(C)noc2n1 (configuration not stated)	.	11
N#CC1=C2SCN(c3cccc(Cl)c3)CN2C(=O)CC1c1ccccc1 (configuration not stated)	9.15	-
Cc1onc(-c2c(Cl)cccc2Cl)c1NC(=O)NNc1ccccn1	9.5	.
Cc1nn2c(=O)cc(CSc3nnc(-c4ccc(Cl)cc4)o3)nc2s1	-	-
N#CC1=C2N=C(N)c3ccccc3N2C2=C(C(=O)CCC2)C1c1ccc(Cl)cc1 (configuration not stated)	-	-
CC1(C)CC[C@]2(C(=O)O)CC[C@]3(C)C(=CC[C@@H]4[C@@]5(C)CC[C@H](O)C(C)(C)[C@@H]5CC[C@]43C)[C@@H]2C1	.	-
Cc1ccc(N2CSC3=C(C#N)C(c4cccc(F)c4)CC(=O)N3C2)cc1 (configuration not stated)	4.7	-
CC1CCN(S(=O)(=O)c2ccc3c(c2)C(C)(C)C(=O)N3C)CC1	.	-
O=C(Cn1c(=O)oc2ccccc21)N1CCC2(CC1)OCCO2	-	.
OC(CNCc1ccc(-c2ccccc2)o1)c1ccccc1 (configuration not stated)	.	-
SMILES	CDC25B-CDK2 inh	HIV TAR-Tat
O=C1CSc2ccc(S(=O)(=O)NCc3ccco3)cc2N1	.	-
COc1ccc(C2=Nc3cccnc3NC(=O)C2)cc1	16	-
CCN(CC)CCCNC(=O)c1nn(C)c2c1CS(=O)(=O)c1ccccc1-2	-	6.9
O=C1CC(c2ccc(Cl)cc2)c2cnn(-c3nc4ccccc4s3)c2N1 (configuration not stated)	.	-
Cc1c(C(=O)O)sc2ncnc(NCc3cccs3)c12	.	9.75
COc1cccc(C2CC(=O)N3CN(c4ccccc4F)CSC3=C2C#N)c1OC (configuration not stated)	4.2	-
O=C(O)c1ccc2c3c(ccc(C(=O)O)c13)C(=O)NC2=O	-	-
CCCS(=O)(=O)N1CCCc2ccc(NS(=O)(=O)c3cc(F)ccc3F)cc21	.	7.25
Fc1ccc(-c2cn3ccccc3n2)cc1	-	-
CCOC(=O)C1=C(C)Nc2nc(SCc3ccccc3)[nH]c(=O)c2C1c1ccncc1 (configuration not stated)	-	.
COc1nc2ccc(C)cc2cc1-c1noc(-c2ccncc2)n1	-	-
O=C(Nc1ccccc1)N(CC1CCCO1)C1CCS(=O)(=O)C1 (configuration not stated)	-	-
Cc1cccc(CSc2nc3c(c(=O)[nH]2)C(c2ccc(O)c(O)c2)CC(=O)N3)c1 (configuration not stated)	-	12
CCc1cc2c(=O)oc(-c3ccccc3)nc2s1	-	-
NC(=O)CSc1nc2ccccc2s1	-	-
Cc1nc(-c2ccccc2)c(-c2ccccc2)s1	-	-
